From the supplement of paper PMC6555819

System: LXRb:RXRa (NR concentration 270 nM, RXRa partner concentration 90 nM)
Test: PBM binding z-score (relative to random genomic background probes); higher = stronger binding; sequences stand for … in GC…GCGATTGACAGCGTAGAATGAAGG
Method: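 Protein-binding microarray (Agilent 4x180K custom design, double-stranded 60-nt probes: 5' GC cap, 34-nt variable region, 24-nt constant primer region; full probe sequence given). Purified or IVT nuclear receptor:RXRα heterodimers (3:1 NR:RXRα, mostly 270:90 nM) or homodimers were incubated for 1 h in PBS with 2% milk and no ligand, then detected with Alexa488 antibodies. Fluorescence from o1-orientation probes (~5 replicates averaged) was converted to z-scores against 500 random hg19 background probes. Variable regions are seed direct-repeat (DR0–DR5) sites, all their single-nucleotide variants and half-site ablations.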

Compared with TTGCCAAGGTGAAAGGTCGTTGATGCACGCCTTG, CCTTACGGGTCACTGACAGGTTATAGCGTTTGGA is higher in PBM binding z-score: 2.63 for the first, 3.4 for the second.

Going from TAGCCTAGGTCGTTCAGGGGCCAGTATAGAAAGC to AGTCAAAGTTCATCTAGGTCACGTAAGATATGCT, the PBM binding z-score rises from 0.582 to 4.9.

First: GTTACAGGGTCAAGGCCAGAGTACGCGTATTGAT
Second: TCTAGTCGGTCAAAGGTCACACACTCGAAATGCG
The PBM binding z-score of the first is lower: 3.64 for the first, 5.97 for the second.

Going from ATCGAAAGGTCTAAGGTGAGTATACCCACCCGAA to CAAACTAGGTCACAAAAGGTCAAAGTCGAATGAC, the PBM binding z-score rises from 0.196 to 7.76.

First: CGAACAAGGTCATCCAGGACAGTGAATACATTGA
Second: ATCGAAAGGTCCACGAGGTGAGTATACACCGTTT
The PBM binding z-score of the first is higher: 4.67 for the first, -0.0349 for the second.

First: ACTTAAGGGTCAACGAGGTTATAGCACGCGTATA
Second: CAAACTAGTTCAAGAGGTCAAAGTCCGCTTCCCG
The PBM binding z-score of the first is lower: 5.33 for the first, 5.37 for the second.

Going from TCTAGTTGGTCACGGAGGACACACACGACGGGTA to TTACCAAGGTGAACGGTCGTTGATGCACGCCTTG, the PBM binding z-score falls from 0.424 to 0.334.

Compared with CGTCCAAAGTCAAAGGTCAGTGAAGAGATGACGG, TAGCCTAGGTCACATCGGGCCAGTATACGCTATA is lower in PBM binding z-score: 3.44 for the first, 2.29 for the second.

First: TCTAGTTGGTCACGGAGGTCCCACACGACGGGTA
Second: CGAACTAGGTCAAGGCCAGTGAATCTCCGCACGC
The PBM binding z-score of the first is lower: 0.167 for the first, 1.44 for the second.

Going from GCATATAGGTAATACAAGGTCAAAGTCCGATTGT to TATACAAGGTCAAAGGCCAGAGTACGAATGTCGA, the PBM binding z-score falls from 5.63 to 5.46.

Compared with TAGCCTAGGTCATGCGGGCCAATATAGTGTCGGC, ATCGAAAGGTCGACGAGGTGAGTAAACACCGTTT is higher in PBM binding z-score: 1.9 for the first, 2.87 for the second.

Compared with TAGCCTAGTTCATTCAGGGGCCAGTATAGAAAGC, CGTCCAAGGTCGAAGGTCAGTGAAGAGATGACGG is higher in PBM binding z-score: 0.643 for the first, 2.62 for the second.

Compared with TCTTGTAGATCAATAGAAGTTAAGAAAGTGCGCT, TTACCAAGGTCAAGGTCGTTGATCCCTCTGTAGA is higher in PBM binding z-score: 0.436 for the first, 5.02 for the second.

Compared with CCTACTGGGCCAAAGAGGTCATTGATGCCGATAA, CGCACTAGGTCATCCAGGACAGTGAATACATTGA is lower in PBM binding z-score: 3.65 for the first, 2.21 for the second.

Compared with GATACAGGGTCAGCTACAGGCCAGAGTATGGAAA, CCTAGTGGGCCAAGGTCATTGATCAGTCAAAGCA is higher in PBM binding z-score: 2.51 for the first, 2.79 for the second.

Compared with CGTTCAAGGTCAAAGGTCAGTGAAGAGATGACGG, CCGACTGGGGCAAGGTCACCATAACGCACAGCCA is lower in PBM binding z-score: 6.76 for the first, 2.81 for the second.

First: ATCGAAAGGTCGACCAGGTGAGTATACACCGTTT
Second: CTATGTAGGTTAAGGGAGTCATTCAGTTTGAAAG
The PBM binding z-score of the first is higher: 3.1 for the first, 0.642 for the second.

First: CGTCCAAGGTCAAGGTCAATGAAAGAGACTCGAA
Second: TCTAGTTGGTCACGGAGGTCACAAACGACGGGTA
The PBM binding z-score of the first is higher: 4.94 for the first, 3.15 for the second.

First: TAGCCTAAGTCATGCGGGCCAGTATAGTGTCGGC
Second: CAAACCAGGTCAAGAGGTCAAAGTCCGCTTCCCG
The PBM binding z-score of the first is lower: -0.501 for the first, 5.73 for the second.

First: CAAACTAGGTCAAGAGGTCAAAGTTCGCTTCCCG
Second: AGAATGAGGTCATTAAGATCAGGGAATTGCGGTC
The PBM binding z-score of the first is higher: 6.05 for the first, 4.71 for the second.
